Laboratory results reported in PubChem BioAssay (EPA / NIEHS).
Inconclusive results are not listed. The source made the active and inactive calls. How the source made its calls, unless noted: active means hit-call score of the fitted dose curve at least 0.9, where 1 is the maximum; inactive means score below 0.9.

Experiments:
[1] = read-out: Transforming Growth Factor (TGFB1), TGFB1 (gene 7040); assay: LTEA_HepaRG_TGFB1: Life Technologies and Expression Analysis (LTEA) Assay for Transforming Growth Factor (TGFB1) Transporter using HepaRG (AID 2283533); settings: mRNA level, 48 h; actives raise or lower the signal
Summary of the method: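 HepaRG, 48 h post-plating, switched to serum-free induction medium; chemicals 100 uM top, half-log, 8 pts, 0.5% DMSO, dup; 48 h exposure; RNA → Fluidigm TaqMan qRT-PCR; norm ACTB/GAPDH/POLR2A; bidirectional fit vs DMSO.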

[2] = read-out: TIMP1, TIMP1 (gene 7076); assay: LTEA_HepaRG_TIMP1: Life Technologies and Expression Analysis (LTEA) Assay for TIMP1 using HepaRG (AID 2283534); settings: mRNA level, 48 h; actives raise or lower the signal
Summary of the method: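 Readout is TIMP1 mRNA level measured by qRT-PCR and normalized to three housekeeping genes. Human HepaRG cells were treated for 48 h in duplicate at eight concentrations up to 100 uM (0.5% DMSO); gain or loss fitted against DMSO.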

[3] = read-out: Tumor necrosis factor receptor 1 (TNFRSF1A), TNFRSF1A (gene 7132); assay: LTEA_HepaRG_TNFRSF1A: Life Technologies and Expression Analysis (LTEA) Assay for Tumor necrosis factor receptor 1 (TNFRSF1A) using HepaRG (AID 2283535); settings: mRNA level, 48 h; actives raise or lower the signal
Summary of the method: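 Read-out is TNFRSF1A transcript level by TaqMan qRT-PCR, normalized to three housekeeping genes, scored as gain or loss of signal versus 0.5% DMSO. Human HepaRG cells received test chemicals for 48 h at up to 100 uM (half-log series).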

[4] = read-out: Thyroid Hormone Responsive (THRSP), THRSP (gene 7069); assay: LTEA_HepaRG_THRSP: Life Technologies and Expression Analysis (LTEA) Assay for Thyroid Hormone Responsive (THRSP) using HepaRG (AID 2283536); settings: mRNA level, 48 h; actives raise or lower the signal
Summary of the method: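 THRSP transcript quantified by Fluidigm qRT-PCR against three housekeeping genes after 48 h chemical exposure of HepaRG cells in serum-free induction medium; eight-point half-log series, top 100 uM, 0.5% DMSO vehicle, duplicate wells.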

[5] = read-out: UDP glucuronosyltransferase (UGT1A1), UGT1A1 (gene 54658); assay: LTEA_HepaRG_UGT1A1: Life Technologies and Expression Analysis (LTEA) Assay for UDP glucuronosyltransferase (UGT1A1) using HepaRG (AID 2283538); settings: mRNA level, 48 h; actives raise or lower the signal
Summary of the method: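 HepaRG, 48 h chemical exposure (top 100 uM, half-log 8-pt, 0.5% DMSO vehicle), duplicate wells; qRT-PCR (TaqMan, Fluidigm array) for UGT1A1 mRNA, housekeeping-normalized; bidirectional curve fit vs DMSO baseline.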

[6] = read-out: UDP glucuronosyltransferase (UGT1A6), UGT1A6 (gene 54578); assay: LTEA_HepaRG_UGT1A6: Life Technologies and Expression Analysis (LTEA) Assay for UDP glucuronosyltransferase (UGT1A6) using HepaRG (AID 2283539); settings: mRNA level, 48 h; actives raise or lower the signal
Summary of the method: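 HepaRG, 48 h post-plating switch to serum-free induction medium; chemical 48 h, 100 uM top, half-log x8, duplicate, 0.5% DMSO. Phenobarbital 1mM induction control. UGT1A6 mRNA by TaqMan qRT-PCR; gain/loss fit vs DMSO.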

[7] = read-out: X-box binding protein 1 (XBP1), XBP1 (gene 7494); assay: LTEA_HepaRG_XBP1: Life Technologies and Expression Analysis (LTEA) Assay for X-box binding protein 1 (XBP1) using HepaRG (AID 2283540); settings: mRNA level, 48 h; actives raise or lower the signal
Summary of the method: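 Transcript levels of XBP1, measured by qRT-PCR and normalised to three housekeeping genes, were fitted bidirectionally relative to 0.5% DMSO controls. Human HepaRG cells received eight-point half-log dilutions from 100 uM for 48 h.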

[8] = LTEA_HepaRG_LDH_cytotoxicity: Cytotoxicity Assessment in the Life Technologies and Expression Analysis (LTEA) Assay (AID 2283563; active means hit-call score of the fitted dose curve at least 0.9, where 1 is the maximum;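 on AC50: LDH activity released into spent culture medium as a marker of cell death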)
Summary of the method: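 Cells were thawed and plated for 48 h. Medium was then replaced with serum-free induction medium. Chemicals (8 half-log points, maximum 100 uM, 0.5% DMSO) were added in duplicate for 48 h, after which spent medium was assayed for LDH.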

[9] = ATG_XTT_Cytotoxicity: Cytotoxicity Assessment in the Attagene TRANS-FACTORIAL HepG2 Assay (AID 2283584; active means hit-call score of the fitted dose curve at least 0.9, where 1 is the maximum;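 on AC50: cells exposed to compound for 24 h before reading; active means loss of viability signal versus DMSO baseline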)
Summary of the method: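 Cells: human HepG2, transiently transfected with MRTU reporter constructs. Exposure 24 h. Readout: XTT, cell number. Baseline/neg ctrl DMSO; loss-of-signal scored.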

Measured: AC50

Nc1c(Cl)cc([N+](=O)[O-])cc1Cl
inactive: [1] | [7] | [8] | [9]
active: [2] 74 µM | [3] 74.1 µM | [4] 42.3 µM | [5] 11.4 µM | [6] 78.1 µM

CCOP(=O)(SC(C)CC)N1CCSC1=O (configuration not stated)
inactive: [1] | [2] | [3] | [4] | [5] | [6] | [7] | [8]

CCOP(=O)(OCC)Oc1cc(C)nc(C(C)C)n1
inactive: [1] | [2] | [3] | [4] | [5] | [6] | [7] | [8]

CNC(=O)ON=C(C)SC
inactive: [1] | [2] | [3] | [4] | [5] | [6] | [7] | [8]

COP(=O)(OC)SCn1c(=O)oc2cc(Cl)cnc21
active: [3] 0.262 µM | [4] 73.4 µM | [5] 9.92 µM | [6] 9.92 µM | [8] 74.2 µM
inactive: [1] | [2] | [7]

CN(C)NC(=O)CCC(=O)O
inactive: [1] | [2] | [3] | [4] | [5] | [6] | [7] | [8]

CCC(=NOC/C=C/Cl)C1=C(O)CC(C2CCOCC2)CC1=O (configuration not stated)
inactive: [1] | [2] | [3] | [4] | [5] | [6] | [7] | [8]

CCCCN(CC)c1c([N+](=O)[O-])cc(C(F)(F)F)cc1[N+](=O)[O-]
active: [5] 32.2 µM
inactive: [1] | [2] | [3] | [4] | [6] | [7] | [8]

CCOP(=S)(Oc1cnc(C(C)(C)C)nc1)OC(C)C (configuration not stated)
inactive: [1] | [2] | [3] | [5] | [6] | [8]
active: [4] 68.5 µM | [7] 50 µM

CNc1cnn(-c2cccc(C(F)(F)F)c2)c(=O)c1Cl
inactive: [1] | [2] | [3] | [4] | [6] | [7] | [8]
active: [5] 16.1 µM

CCCSP(=O)(OCC)SCCC
inactive: [1] | [2] | [3] | [4] | [6] | [7] | [8]
active: [5] 22.8 µM

CSc1nnc(C(C)(C)C)c(=O)n1N
inactive: [1] | [2] | [3] | [4] | [6] | [7] | [8]
active: [5] 9.92 µM

CSC1=N[C@@](C)(c2ccccc2)C(=O)N1Nc1ccccc1
inactive: [1] | [2] | [3] | [7]
active: [4] 71.4 µM | [5] 32.1 µM | [6] 33.2 µM | [8] 32.4 µM

O=[N+]([O-])c1cc(C(F)(F)F)c(Cl)c([N+](=O)[O-])c1Nc1ncc(C(F)(F)F)cc1Cl
inactive: [2] | [3] | [7]
active: [1] 79.7 µM | [4] 23.9 µM | [5] 79.5 µM | [6] 73.6 µM | [8] 48.4 µM | [9] 38.8 µM

Cc1cc(C2CC2)nc(Nc2ccccc2)n1
active: [4] 50 µM | [5] 50 µM | [8] 73.7 µM
inactive: [1] | [2] | [3] | [6] | [7]

COc1cc(OC)nc(Sc2cccc(Cl)c2C(=O)O)n1
inactive: [1] | [2] | [3] | [4] | [5] | [6] | [7] | [8]

CNC(=O)ON=C(SC)C(=O)N(C)C
inactive: [1] | [2] | [3] | [4] | [5] | [6] | [7] | [8]

CCOP(=O)(NC(C)C)Oc1ccc(SC)c(C)c1 (configuration not stated)
inactive: [1] | [2] | [3] | [4] | [6] | [7] | [8] | [9]
active: [5] 50 µM
